From PubChem BioAssay
JMJD2A Tudor: inhibitors of human JMJD2A Tudor domain; AlphaScreen JMJD2A-Tudor / H3K4me3 peptide binding; Potency, µM (top dose mostly 114 µM), without a hit: at the highest dose activity change, negative = inhibition, usual class: inhibitors; 390,000 compounds, 4.4% hits; note: potency is the fitted concentration of half-maximal effect; % is set by controls: 0 for no effect and ±100 for the full control effect; nearly all actives have a fitted effect of over 50% in size
HP1b chromo inh: HP1-beta chromodomain-methylated histone interaction inhibition. AlphaScreen HP1-beta / biotin-H3K9me3 peptide binding. 390,000 compounds, 0.56% hits. Potency, µM (doses to about 114 µM), without a hit: top-dose activity change, negative = inhibition, usual class: inhibitors. AID 540317; note: potency is the fitted concentration of half-maximal effect; nearly all actives have a fitted effect of over 70% in size
Target sequence (P83916 whole entry, looked up): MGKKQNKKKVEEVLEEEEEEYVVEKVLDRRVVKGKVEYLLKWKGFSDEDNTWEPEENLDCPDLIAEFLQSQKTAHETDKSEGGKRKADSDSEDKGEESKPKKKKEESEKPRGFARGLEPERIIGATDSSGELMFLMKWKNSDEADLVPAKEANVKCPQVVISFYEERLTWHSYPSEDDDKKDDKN
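HP1-beta protein (50 nM final) preincubated 30 min at room temperature with biotinylated H3(1-18)K9me3 peptide (50 nM) in PBS pH 7.4, 0.01% Tween-20, then compound added for 30 min. AlphaScreen streptavidin donor/nickel chelate acceptor beads (10 ug/mL final), 30 min dark, luminescence read.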
BAZ2B inh: inhibitors of human BAZ2B bromodomain | Q9UIF8 | AlphaScreen BAZ2B-H3K14Ac peptide displacement | Potency, µM (titrated, usually from 114 µM), for the others: top-dose activity change, negative = inhibition, usual class: inhibitors | 360,000 compounds, 4.4% hits; note: potency is the fitted concentration of half-maximal effect; % is set by controls: 0 for no effect and ±100 for the full control effect; nearly all actives have a fitted effect of over 60% in size
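AlphaScreen displacement: compounds (up to 110uM) incubated 30 min at room temperature with a preformed 50 nM BAZ2B/50 nM biotinylated H3K14Ac peptide complex in PBS pH 7.4 with Tween-20. Donor and acceptor beads at 10 ug/mL final added, 20 min light-protected before reading.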
L3MBTL1 block: L3MBTL1 (human) inhibition; AlphaScreen L3MBTL1–H3K9me1 peptide binding; Potency, µM (doses to about 57.1 µM), without a hit: at the highest dose activity, negative = inhibition, most hits filed as inhibitors; 230,000 compounds, 0.66% hits; AID 485360; note: potency is the fitted concentration of half-maximal effect; % is set by controls: 0 for no effect and ±100 for the full control effect; nearly all actives have a fitted effect of over 60% in size
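L3MBTL1 50 nM + b-AHA-H3(1-15)K9me1 75 nM, 30 min RT; compound added, 30 min RT; streptavidin donor/Ni-chelate acceptor beads 10 ug/mL each final, 30 min RT dark; AlphaScreen read.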
PI5P4Ka inh: blocks human PI5P4K alpha kinase activity; 330,000 compounds, 1.2% hits; AID 652105; max response, %; PI5P4Kalpha enzyme, ADP-Glo luminescence, 60 min; hits give low values; active = max response of -50% or lower; inconclusive = between -30% and -50%; inactive = -30% or higher; note: value at the top dose of about 77 µM; % is set by controls: 0 for no effect and ±100 for the full control effect
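Compounds were pin-transferred onto PI5P4Kalpha and substrate in HEPES pH 7.4 buffer with EGTA, CHAPS and 5% DMSO. ATP (5 microM final) started the reaction, which ran 60 minutes at room temperature before ADP-Glo detection.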
KDM4E inh: blocks human JMJD2E demethylase activity | JMJD2E catalytic domain, FDH-coupled NADH fluorescence (FDH is formaldehyde dehydrogenase) | AID 2147 | 230,000 compounds, 1.6% hits | B2RXH2 | Potency, µM (titrated, usually from 57.1 µM), for inactives: at the highest dose activity change, negative = inhibition, hits mostly inhibitors; active = well fitted inhibition curve with a large enough effect, not every such curve was filed as active; inconclusive = small, poorly fitted or top-dose-only effect, or another doubt; inactive = no such curve, though single readings can be large or run the other way;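 note: potency is the fitted concentration of half-maximal effect; 0% = wells with enzyme and -100% = buffer wells without enzyme; nearly all actives have a fitted effect of over 50% in size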
Target sequence (B2RXH2 1-337 limits assumed): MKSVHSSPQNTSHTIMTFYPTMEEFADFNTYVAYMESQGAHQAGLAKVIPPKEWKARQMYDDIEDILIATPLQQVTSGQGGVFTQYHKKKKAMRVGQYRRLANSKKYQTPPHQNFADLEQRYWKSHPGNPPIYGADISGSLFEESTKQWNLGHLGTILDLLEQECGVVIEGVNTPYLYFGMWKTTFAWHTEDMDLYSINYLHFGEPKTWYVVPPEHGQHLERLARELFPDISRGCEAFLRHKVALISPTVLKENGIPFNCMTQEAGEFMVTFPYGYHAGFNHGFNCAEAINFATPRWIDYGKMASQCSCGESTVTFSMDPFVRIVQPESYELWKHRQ
The depositor's hits bear a star; ? = inconclusive; / = no result shown; ! = repeats disagree; [ ] = dose if it differs, or a comment. Sampled rows, rich in hits. Any-hit rate of the full collection: about 5.7%. Unless noted, calls come from the whole dose curve; as a rule, active = well fitted inhibition curve with a large enough effect; inconclusive = small, poorly fitted or top-dose-only effect; inactive = no such curve, though single readings can be large or run the other way.

SMILES	JMJD2A Tudor	HP1b chromo inh	BAZ2B inh	L3MBTL1 block	PI5P4Ka inh	KDM4E inh
Cc1cc(C)c2c(n1)sc1c(=O)n(-c3ccccc3C(F)(F)F)nnc12	0%	20%	-8%	/	/	/
CN(CC(=O)Nc1ccc(N2CCOCC2)cc1)C(=O)CCc1cc(C(C)(C)C)c(O)c(C(C)(C)C)c1	?	-17%	50µM*	-12%	-1	/
Cc1ccc(CN2CCN(/N=C/c3ccc(C(F)(F)F)cc3)CC2)cc1	?	?	-34%	1%	23	-6%
CC(C)N(Cc1ccccc1)C(=O)CCS(=O)(=O)c1cc2c(cc1Cl)NC(=O)CO2	-11%	63%	24%	/	/	/
O=C(CN1C(=O)C2(SCC(=O)N2c2ccccc2)c2ccccc21)NCc1ccccc1 (centres undefined)	-4%	38%	-10%	/	/	/
C/C(=N\NS(=O)(=O)c1ccc(C(C)(C)C)cc1)c1ccccc1	-12%	27%	?	/	3	/
O=C(O)/C=C\C(=O)Nc1ccc(Oc2ccccc2)cc1	-15%	35%	-22%	0%	/	-11%
CC(C)C[C@H]1CNC(=O)C(=O)N1C[C@@H]1CCCN1C[C@H](CC(C)C)N1C[C@H](Cc2ccc(O)cc2)N(CCc2ccccc2)C(=O)C1=O	/	/	/	/	-1	/
COc1ccc(-c2nc(C)c(CCNC(=O)c3ccc(F)c(F)c3)s2)cc1	-15%	20%[57 µM]	-1%	/	/	/
CCS(=O)(=O)C1=NN2C(=N)/C(=C\c3ccc(OS(=O)(=O)c4ccccc4)cc3)C(=O)N=C2S1	?	5%	50µM*	/	-79*	/
Cc1cccc2c(N=Nc3ccccc3)c(O)[nH]c12	-10%	7%	3%	/	-1	/
Cc1ccc(C(=O)c2oc3ccccc3c2NC(=O)COc2ccc(C(C)C)cc2)cc1	6%	37%	-2%	/	/	/
CCc1nn2c(=O)cc(COc3ccc(/C=C4\C(=N)N5N=C(CC(C)C)SC5=NC4=O)cc3)nc2s1	45µM*	9%	?	/	-19	?
Cc1ccc(NC(=O)C2C3C=CC(O3)C2C(=O)O)cc1C (centres undefined)	-10%	33%	89µM*	0%[2.29 µM]	-1	/
O=C(CCC(=O)N(CC(=O)NC1CCCCC1)Cc1cccs1)Nc1nccs1	7%	30%	-2%	/	-2	-1%
CC(C)CCN1CCN(Cc2cnc(N3CCCC3)s2)CC1CCO (centres undefined)	-6%	26%	-3%	5%	3	6%
Clc1cccc(OCCN2CCNCC2)c1	18µM*	?	-33%	6%	-3	?
[O-][N+]1=C(c2cccs2)CN(O)C1	-14%	22%	?	2%	0	-4%
O=C(CN1CCCCCC1)NC(c1ccccc1)c1ccccc1	22µM*	?	79µM*	-9%	-2	/
COc1ccc(NC(=S)N2CCN(Cc3ccco3)CC2)c(OC)c1	-12%	21%	-1%	-1%	0	5%
CCN(CC)c1ccc(CNc2nc3ccccc3n2CCN2CCCCC2)cc1	40µM*	?	14µM*	-10%[11.4 µM]	0	-2%
CC(NC(=O)c1cc(F)c(F)c(F)c1F)c1ccc(-n2ccnc2)cc1 (centres undefined)	-7%	50%	-21%	/	-2	/
CC1CCN(c2ccc(-c3nc(C(C)C)no3)cc2[N+](=O)[O-])CC1	-16%	37%	-26%	/	/	/
c1ccc(N2CCN(Cc3ccsc3)CC2)nc1	3.2µM*	?	79µM*	3%	-1	-9%
O=C(Nc1ccc(F)cc1F)c1cc2c(=O)n3ccccc3nc2s1	-7%	18%	5%	/	/	/
CN(C)c1ccc(NC(=S)c2ccccn2)cc1	11µM*	13µM*	2.8µM*	32µM*	-14	18µM*
